Bioassay records deposited in PubChem BioAssay by National Center for Advancing Translational Sciences (NCATS).
Tau ThT inhib = blocks human tau fibril formation measured by thioflavin T; P10636; actives 2.1% (n = 270,000); AID 1460; recombinant tau K18 P301L, heparin-induced fibrillization, ThT fluorescence; Potency, µM (doses to about 57.4 µM), hits mostly inhibitors; note: nearly all actives have a fitted effect of over 55% in size
Target sequence (P10636 561-689 P618L limits assumed): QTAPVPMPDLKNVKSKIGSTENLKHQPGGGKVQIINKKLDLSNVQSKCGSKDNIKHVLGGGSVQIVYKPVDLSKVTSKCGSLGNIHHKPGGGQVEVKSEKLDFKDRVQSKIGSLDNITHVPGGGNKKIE
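Heparin-induced fibrillization of the P301L-mutant K18 repeat-domain fragment of human tau was followed by ThT binding in quantitative high-throughput format.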
ALDH1A1 inh = blocks purified human ALDH1A1 activity | Potency, µM (series often up to 75.3 µM), most hits filed as inhibitors | AID 1030 | Purified ALDH1A1, NADH fluorescence, propionaldehyde substrate | P00352 | actives 7.3% (n = 220,000); active = well fitted inhibition curve with a large enough effect, not every such curve was filed as active; inconclusive = small, poorly fitted or top-dose-only effect, or another doubt; inactive = no such curve, though single readings can be large or run the other way
Tau fibril FP = inhibitors of human tau fibril formation | actives 0.39% (n = 280,000) | K18 P301L tau heparin fibrillization, Alexa594 FP, 6 h | Potency, µM (doses to about 57.7 µM), most hits filed as inhibitors; note: nearly all actives have a fitted effect of over 55% in size
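Read-out: fluorescence polarization of Alexa 594-labeled tau (0.24 uM), 555 nm excitation, 632 nm emission. Mixtures held 15 uM unlabeled K18 P301L, compound and 20 uM heparin, pH 7 acetate buffer, incubated 6 hr at 37 C.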
NPSR antag = blocks cAMP signaling of the human neuropeptide S receptor; Potency, µM (doses to about 38.3 µM), hits mostly inhibitors; actives 1% (n = 220,000); CHO-NPSR cells, cAMP TR-FRET, antagonist mode; note: nearly all actives have a fitted effect of over 50% in size
Target sequence (Q6W5P4 whole entry, looked up): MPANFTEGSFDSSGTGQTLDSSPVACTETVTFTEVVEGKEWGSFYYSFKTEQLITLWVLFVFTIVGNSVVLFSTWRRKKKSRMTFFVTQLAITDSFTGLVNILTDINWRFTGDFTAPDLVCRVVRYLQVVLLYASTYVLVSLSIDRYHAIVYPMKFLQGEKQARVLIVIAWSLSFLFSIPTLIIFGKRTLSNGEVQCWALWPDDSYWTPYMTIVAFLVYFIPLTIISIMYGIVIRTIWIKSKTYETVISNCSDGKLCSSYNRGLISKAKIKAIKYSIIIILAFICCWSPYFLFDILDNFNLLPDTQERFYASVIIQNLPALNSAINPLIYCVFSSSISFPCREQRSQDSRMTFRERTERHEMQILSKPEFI
HPGD block = inhibitors of human 15-hydroxyprostaglandin dehydrogenase (HPGD). P15428. purified HPGD, NADH fluorescence kinetic, PGE2 substrate. Potency, µM, most hits filed as inhibitors. actives 4.3% (n = 150,000); active = well fitted inhibition curve with a large enough effect, not every such curve was filed as active; inconclusive = small, poorly fitted or top-dose-only effect, or another doubt; inactive = no such curve, though single readings can be large or run the other way
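20 nM HPGD preincubated 15 min at room temperature with compound in 50 mM Tris-HCl pH 8, 0.01% Tween 20. Started with 1 mM NAD+ and 30 uM prostaglandin E2; NADH fluorescence (360/450 nm) read 5 times over 30-s intervals, last minus first.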
Tau fluor counter = counter-screen for tau fibril formation inhibitors; tau K18 P301L Alexa594 fluorescence, heparin fibrillization; Potency, µM (highest dose often 57.7 µM); actives 0.93% (n = 280,000); AID 1463; note: nearly all actives have a fitted effect of over 55% in size
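Human tau K18 P301L (15 uM unlabeled, 0.24 uM Alexa 594-labeled) in 100 mM sodium acetate pH 7 with 20 uM heparin, 6 hr at 37 C. ThT 30 uM added, 1 hr ambient; Alexa 594 FP and total fluorescence read at 555/632 nm.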
Each line names hits and unclear results; the compound was inactive in the other large screens; ! = not confirmed by another sample; [ ] = remark or other dose. Most compounds without a hit are left out; they make up all but 9.5% or so of the library. Unless noted, calls come from the whole dose curve; as a rule, active = well fitted curve in the direction sought with a large enough effect; inconclusive = small, poorly fitted or top-dose-only effect, or another doubt; inactive = no such curve, though single readings can be large; an effect the other way counts as inactive or inconclusive.

O=C(Nc1nnc(S(=O)(=O)N2CCCCC2)s1)c1ccc(Cl)cc1	Tau ThT inhib 2µM (no result: ALDH1A1 inh, NPSR antag, HPGD block)
CCCCCC1=C2CNC(C)(C(=O)OC)C=C2C(C)C1=O (stereo unspecified)	none (no result: NPSR antag)
O=C(NC12CC3CC(CC(C3)C1)C2)c1cc([N+](=O)[O-])ccc1N1CCOCC1	ALDH1A1 inh 13µM, NPSR antag inconclusive (no result: HPGD block)
N=c1c2c(-c3ccccc3)c(-c3ccccc3)n(Cc3ccco3)c2ncn1CCCn1ccnc1	none
O=S(=O)(Nc1ccc(Br)cc1F)c1ccc2nc(-c3ccccc3)[nH]c2c1	Tau ThT inhib inconclusive, Tau fibril FP 14µM (no result: ALDH1A1 inh, NPSR antag, HPGD block)
Cc1cc(/C=C2\SC(=S)NC2=O)c(C)n1C	Tau ThT inhib inconclusive
Cc1ccc(C=C2C(=O)c3ccccc3C2=O)s1	Tau ThT inhib 14µM, ALDH1A1 inh 0.5µM, NPSR antag inconclusive, HPGD block 13µM
CCOC(=O)c1ccc(-n2c(CN(CC)CC)nc3ccc([N+](=O)[O-])cc3c2=O)cc1	Tau ThT inhib inconclusive, ALDH1A1 inh 28.2µM (no result: HPGD block)
Cc1ccc(SCC2=NN(c3nc(C)cc(C)n3)C(=O)C2)cc1	none (no result: HPGD block)
Cc1ccc(CN2CCc3c(OCC(=O)Nc4cccc(C)c4C)cccc3C2=O)cc1	ALDH1A1 inh 25µM
C=CCn1c(-c2cccc([N+](=O)[O-])c2)n[nH]c1=S	ALDH1A1 inh inconclusive (no result: HPGD block)
CC1=C(C(=O)OC(C)C)C(c2cn(-c3ccccc3)nc2-c2cccs2)NC(=O)N1 (stereo unspecified)	none
OC(c1ccc(Cl)cc1)c1nnc(-c2ccccc2)o1 (stereo unspecified)	HPGD block 18µM
COc1ccc(-n2c(CC3C(=O)N(C)c4ccc(C)cc43)nc3ccccc3c2=O)cc1 (stereo unspecified)	none (no result: ALDH1A1 inh, NPSR antag, HPGD block)
Cc1ccc(C)c(NC(=O)Cn2cnc3nc4c(cc3c2=O)CCCC4)c1	none (no result: ALDH1A1 inh, NPSR antag, HPGD block)
Cc1c(Cl)cccc1N/C(=N/S(=O)(=O)c1cccs1)c1ccccc1	none (no result: HPGD block)
COc1ccc(N=C2SCC(c3ccc([N+](=O)[O-])cc3)=NN2CCO)cc1	Tau ThT inhib 11µM, Tau fluor counter inconclusive (no result: HPGD block)
O=C1NNC(c2ccccc2)=N/C1=C\c1ccccc1Cl	Tau ThT inhib inconclusive, Tau fibril FP inconclusive (no result: ALDH1A1 inh, HPGD block)
Cc1ccc2nc(-c3ccc(O)cc3)c(Nc3ccc4c(c3)OCCO4)n2c1	Tau ThT inhib inconclusive, ALDH1A1 inh inconclusive, HPGD block inconclusive, Tau fluor counter 25.1µM[quencher]
Cn1cccc1C(=O)N1CCC2(CCCN(C(=O)Nc3ccccc3)C2)CC1	none (no result: Tau ThT inhib, Tau fibril FP, NPSR antag, Tau fluor counter)
COc1cccc(C(c2nnnn2CC2CCCO2)N2CCN(C(=O)c3ccco3)CC2)c1OC (stereo unspecified)	none (no result: HPGD block)
O=Cc1ccc(Oc2ccc(F)cc2)nc1	ALDH1A1 inh 16µM (no result: HPGD block)
O=c1cc(-c2ccccc2)oc2cc(O)cc(O)c12	Tau ThT inhib inconclusive, ALDH1A1 inh 8.9µM, Tau fibril FP inconclusive (no result: NPSR antag)
N#CC1=C(SCc2ccccc2)NC(=O)CC1c1ccco1 (stereo unspecified)	Tau ThT inhib inconclusive, ALDH1A1 inh 22µM
COc1ccc(-c2cc3c(=O)n(CC(=O)Nc4ccc(Br)c(C)c4)ccn3n2)cc1OC	none (no result: ALDH1A1 inh, NPSR antag, HPGD block)
Cc1nc2ccc(N=NC3=C(O)CCCC3=O)cc2s1	Tau ThT inhib 13µM
